PubChem BioAssay AID1014 (NMMLSC, 2008)
Active and inactive are the calls of the source. No stated cut-off is given here; in the data, active means inhibition of mean fluorescence above about 33%; inactive means the rest.

Experiment: quorum sensing inhibitors in bacterial reporter, SAR follow-up, flow cytometry, SAR analogs (AID 1014);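 further: Staphylococcus aureus RN6390 with RNAIII-GFP reporter stimulated by AIP; bacteria incubated with compound for 3 hours at 37 °C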
Conditions: at 20 µM, stronger effect = higher value; inhibition of percent positive cells: flow cytometry fluorescence, measured here: percent reporter-positive cells

SMILES | inhibition of mean fluorescence | inhibition of percent positive cells [%]
Cc1ccc(NC(=O)CN2CCN(Cc3ccc4c(c3)OCO4)CC2)cc1 | -30.1% (inactive) | -0.8
COc1ccc(Nc2nc3c(S(=O)(=O)c4ccc(F)cc4)nnn3c3ccccc23)cc1 | -28.2% (inactive) | -1.1
COc1ccc(CC(=O)Nc2oc(-c3ccccc3)c(-c3ccccc3)c2C#N)cc1OC | 20% (inactive) | -0.5
Cc1oc2ccc(O)cc2c1C(=O)OC(C)C | -11.3% (inactive) | 0.1
Cc1ccc(Nc2c(F)c(F)c(F)c(F)c2C(=O)O)cc1 | 9.9% (inactive) | -0.2
CSCCC(NC(=O)c1ccccc1)C(=O)OCC(=O)Nc1sc2c(c1C#N)CCCC2 (stereo not given) | 40.6% (active) | -0.2
COc1ccccc1N1CCN(C(CNC(=O)c2cccc(Cl)c2)c2cccnc2)CC1 (stereo not given) | 72.3% (active) | 15.4
O=C(Nc1ccc2c(c1)OCO2)C(c1ccccc1)N1CCC2(CC1)OCCO2 (stereo not given) | -2.7% (inactive) | -0.2
COc1ccc(NC(=O)C(c2cc3c(cc2[N+](=O)[O-])OCO3)N2CCN(C=O)CC2)cc1 (stereo not given) | -23.1% (inactive) | 0
O=C(Nc1ccc2c(c1)OCCO2)C(c1ccc(F)cc1)N1CCCCC1 (stereo not given) | 12.6% (inactive) | -0.6
COc1cccc(-n2cc(C(=O)N=C3NC(=O)CS3)c3ccccc3c2=O)c1 | -5.7% (inactive) | 0
O=C(O)c1ccccc1Nc1cn2ncc([N+](=O)[O-])c2c(=O)[nH]1 | -1.7% (inactive) | -0.3
O=C(NCC(c1cccnc1)N1CCc2ccccc21)c1cccc(F)c1 (stereo not given) | 6.5% (inactive) | -2
O=C(O)c1ccccc1Nc1c([N+](=O)[O-])c(=O)oc2ccccc12 | -23.2% (inactive) | -1.7
O=C(NCC(c1cccnc1)N1CCN(c2ccccc2F)CC1)c1ccccc1F (stereo not given) | -1.3% (inactive) | -0.4
CC(=O)c1c(C)oc2c1cc(O)c1ccccc12 | 9.1% (inactive) | -0.2
Nc1c(Nc2ccccc2C(=O)O)c2ccccc2oc1=O | 0% (inactive) | -2.2
CCOC(=O)c1c(-c2ccc(OC)cc2)oc2ccc(O)cc12 | -20.8% (inactive) | 0.1

SMILES | inhibition of mean fluorescence | inhibition of percent positive cells [%]
O=C(NC1CCCC1)C(c1cc2c(cc1[N+](=O)[O-])OCO2)N1CCN(C2CCCCC2)CC1 (stereo not given) | -24.8% (inactive) | -1.4
Cc1cc(C)nc(Nc2ccc(Br)cc2C(=O)O)n1 | 17.1% (inactive) | 0.6
CN1CCN(C(C(=O)NC2CCCCC2)c2cc3c(cc2[N+](=O)[O-])OCO3)CC1 (stereo not given) | -5.8% (inactive) | -0.4
O=C(NC1CCCC1)C(c1cc2c(cc1[N+](=O)[O-])OCO2)N1CCC(Cc2ccccc2)CC1 (stereo not given) | 4.9% (inactive) | -0.6
CC(C)c1ccc(NC(=O)C(c2cc3c(cc2[N+](=O)[O-])OCO3)N2CCCCC2)cc1 (stereo not given) | 29% (inactive) | -0.2
Cc1ccc(Nc2nc3c(S(=O)(=O)c4ccc(C)cc4)nnn3c3ccccc23)cc1 | -16% (inactive) | 0.9
COc1ccc(N2CCN(C(CNC(=O)c3ccccc3F)c3cccnc3)CC2)cc1 (stereo not given) | -65.6% (inactive) | -1.1
CC(=O)c1cc2c(cc1NC(=O)CN1CCN(C(=O)c3ccco3)CC1)OCO2 | -5.2% (inactive) | -0.1
Cc1ccc(S(=O)(=O)c2nnn3c2nc(Nc2ccc(Oc4ccccc4)cc2)c2cc(Cl)ccc23)cc1 | -19.1% (inactive) | -0.5
COc1ccc(Nc2nc3c(S(=O)(=O)c4ccc(Cl)cc4)nnn3c3ccccc23)cc1 | -19.3% (inactive) | -0.9
CC(=O)c1c(C)oc2ccc(O)cc12 | -5.9% (inactive) | -1.1
COc1ccc(NC(=O)C(c2cc3c(cc2[N+](=O)[O-])OCO3)N2CCCC(C)C2)cc1 (stereo not given) | 29.6% (inactive) | -0.9
CC1CCc2nn(CC(=O)Nc3ccc4c(c3)OCCO4)cc2C1 (stereo not given) | 4.5% (inactive) | 0
CC(NC(=O)c1cccc(F)c1)C(c1cccs1)N1CCN(c2ccccc2F)CC1 (stereo not given) | 16.4% (inactive) | 0.2
CCOC(=O)c1cnc2ccc(OC)cc2c1Nc1ccccc1C(=O)O | -23.9% (inactive) | -1.3
CCOc1ccc(Nc2nc3c(S(=O)(=O)c4ccccc4)nnn3c3ccccc23)cc1 | -16.3% (inactive) | -0.2
CC(C)(C)c1ccc(S(=O)(=O)c2nnn3c2nc(Nc2ccccc2)c2ccccc23)cc1 | -15.5% (inactive) | -0.9
